Assay outcomes deposited in PubChem by NMMLSC.
AGP1-GFP MLPCN = modulators of AGP1-GFP expression in yeast TOR pathway, primary screen, cell-based, multiplex flow cytometry, S. cerevisiae, MLPCN library. GFP response vs DMSO, % at 10 µM. 3 h; GFP as percent of DMSO wells. 320,000 compounds, 0.02% hits;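 active means GFP response relative to DMSO above a set limit, near screen average plus 3 SD, cut at about 150% in these data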;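 further: median GFP channel fluorescence of the gated AGP1 strain per well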
MEP2 TOR yeast = modulators of MEP2-GFP levels in yeast, primary screen, S. cerevisiae, multiplex flow cytometry, MLPCN library; GFP response vs DMSO, % at 10 µM; S. cerevisiae MEP2-GFP strain, 3 h; 100% = DMSO control level; 330,000 compounds, 0.51% hits; AID 2016, 2009;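 active means GFP response versus DMSO above a set limit, roughly screen mean plus 3 SD, cut at about 180% in these data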;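 further: median GFP fluorescence of the barcode-gated MEP2-GFP cells per well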
CIT2-GFP yeast = modulators of CIT2-GFP expression in yeast, primary screen, S. cerevisiae, GFP fusion, multiplex flow cytometry, MLPCN library; S. cerevisiae CIT2-GFP strain, 3 h; 100 means same as DMSO wells; GFP response vs DMSO, % at 10 µM; 320,000 compounds, 0.065% hits;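 active means GFP response relative to DMSO above a set limit, near the screen mean plus 3 SD, cut at about 150% in these data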;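 further: ratio of well median GFP fluorescence to mean of DMSO wells on the plate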
RPL19A TOR yeast = RPL19A-GFP expression modulators in yeast, primary screen, cell-based, S. cerevisiae, multiplex flow cytometry, MLPCN; S. cerevisiae RPL19A-GFP strain, 3 h; stronger effect = lower value; percent response vs DMSO, % at 10 µM; 330,000 compounds, 0.3% hits; AID 2025, 2009;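 active means percent response vs DMSO below 50%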;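 further: median channel GFP fluorescence of the barcoded RPL19A-GFP strain; ratio of sample median GFP to plate DMSO average so 100% = DMSO; lower means less RPL19A-GFP as with rapamycin TOR inhibition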
LAP4-GFP MLPCN = modulators of LAP4-GFP expression in yeast, primary screen, S. cerevisiae, multiplex flow cytometry, MLPCN library | 3 h; median GFP as percent of DMSO wells | GFP response vs DMSO, % at 10 µM | 320,000 compounds, 0.34% hits;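 active means GFP response vs DMSO above a set limit, about the screen mean plus 3 SD, cut at about 150% in these data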
LAP4 cherry2 = LAP4-GFP expression modulators in yeast, confirmation, cell-based, second cherry pick, flow cytometry; shares compounds with LAP4-GFP MLPCN; S. cerevisiae LAP4-GFP strain, 3 h; GFP response vs DMSO, % at 10 µM; 590 compounds, 20% hits;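 active means GFP signal as percent of the solvent control above about 150%, meaning raised reporter expression, limit read from the data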;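 further: ratio of well median GFP fluorescence to plate DMSO mean so 100% = DMSO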
MEP2 cherry2 = modulators of MEP2-GFP levels in yeast, confirmation, S. cerevisiae, flow cytometry GFP, second cherry picks. GFP response vs DMSO, % at 10 µM. shares compounds with LAP4-GFP MLPCN. 590 compounds, 10% hits. S. cerevisiae MEP2-GFP strain, 3 h;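 active means GFP signal above 150% of the solvent control wells, that is a rise of more than half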;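 further: median channel GFP fluorescence of all gated yeast cells per well; ratio of median GFP to plate DMSO average so 100% = DMSO level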
RPL19A-GFP pick2 = RPL19A-GFP modulators in TOR pathway yeast, confirmation, cell-based, S. cerevisiae, flow cytometry, second cherry pick | shares compounds with LAP4-GFP MLPCN | S. cerevisiae RPL19A-GFP strain, 3 h; stronger effect = lower value; 100% means same as DMSO wells | GFP response vs DMSO, % at 10 µM | 590 compounds, 3% hits | AID 2623, 2010;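 active means under 65% GFP response relative to DMSO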;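 further: median GFP channel fluorescence per well over the all cells gate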
CIT2 GFP CP2 = modulators of CIT2-GFP expression in yeast, confirmation, flow cytometry, second cherry pick, single plex. 590 compounds, 8% hits. AID 2624, 2010. GFP response vs DMSO, % at 10 µM. shares compounds with LAP4-GFP MLPCN. S. cerevisiae CIT2-GFP strain, 3 h; DMSO control wells read 100%;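 active means GFP response vs DMSO above about 150%, limit read from the data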;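 further: median green fluorescence per well over all gated yeast cells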
AGP1 GFP CP2 = AGP1-GFP expression modulators, hit retest, confirmation, cell-based, flow cytometry, S. cerevisiae, cherry pick set 2; shares compounds with LAP4-GFP MLPCN; S. cerevisiae AGP1-GFP strain, 3 h; percent response vs DMSO, % at 10 µM; 590 tested, under 10 active; AID 2643, 2010;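 active means over 150 percent of DMSO response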;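 further: median GFP channel fluorescence over all cells without mother daughter split; sample median GFP divided by mean DMSO control so 100% equals DMSO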
Yeast autofluor = compound autofluorescence in yeast s288c, dose response, artefact control for yeast TOR pathway GFP screen, s288c strain. 610 tested, under 10 active. fluorescence change (kMESF span) at 33 µM. S. cerevisiae s288c, 520 nm autofluorescence, flow cytometry, 3 h; stronger effect = higher value; zero means same as solvent-only cells. AID 2757, 2010. shares compounds with LAP4-GFP MLPCN;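 active means fluorescence span over the dose series, or activity score, above about 33, limit read from the data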
s288c autofl DR = autofluorescence of compounds in yeast s288c, dose response, artefact control for yeast TOR pathway GFP screen, primary hits, KU SAR, s288c parental. shares compounds with LAP4-GFP MLPCN. S. cerevisiae s288c parental, compound autofluorescence, flow cytometry, 3 h. fluorescence change (span) at 33 µM. 110 tested, under 10 active;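 active means fluorescence change span, or the activity score built from it, above 25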
TORC1 bypass = wild-type yeast growth inhibition sparing TORC1 bypass cells, mechanism study for yeast TOR pathway GFP screen, BY4741 wild type, TORC1 bypass strain; 120 tested, under 10 active; AID 504456, 2011; S. cerevisiae BY4741 spot growth rating, 48-72 h; stronger effect = lower value; growth rating (0-3) at 30 µM; shares compounds with LAP4-GFP MLPCN;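 active means growth rating at most 1 for wild type yeast while the TORC1 bypass strain still grows fully, rated 3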
Starred values were filed as active, the others as inactive; / = no result shown; + = active, no number; [ ] = remark or other dose. A selection: hits, their analogues and other compounds. The true share with any hit is near 0.89%.

SMILES | AGP1-GFP MLPCN | MEP2 TOR yeast | CIT2-GFP yeast | RPL19A TOR yeast | LAP4-GFP MLPCN | LAP4 cherry2 | MEP2 cherry2 | RPL19A-GFP pick2 | CIT2 GFP CP2 | AGP1 GFP CP2 | others
NS(=O)(=O)c1cccc(NC(=O)COC(=O)c2ccccc2SCC(=O)N2CCCC2)c1 | 100 | 114 | 104 | 102 | 101 | / | / | / | / | /
C/C(=N\Nc1ncnc2sc(C)c(C)c12)c1ccccn1 | 203* | + | + | 183 | 869* | / | / | / | / | / | Yeast autofluor=94*
O=c1c2cc(Cl)ccc2nc(-c2ccc([N+](=O)[O-])cc2)n1O | 79 | 96 | 76 | 64 | 134 | 158* | 153* | 46* | 145 | 75 | Yeast autofluor=0.3
O=C1OCCC1Sc1nnc(-c2ccc(Br)cc2)o1 (stereo unspecified) | 26 | 174 | 105 | 65 | 98 | 99 | 100 | 100 | 110 | 97
CCOC(=O)COc1ccccc1/C=C\[N+](=O)[O-] | 76 | 91 | 74 | 72 | 188* | 140 | 122 | 96 | 113 | 101
COCCCNc1nc(N)c([N+](=O)[O-])c(Nc2cccc(F)c2)n1 | / | / | / | / | / | / | / | / | / | / | s288c autofl DR=0.16;TORC1 bypass=3
Cc1c(Cl)ccc(S(=O)(=O)NCCCn2ccnc2)c1Cl | 99 | 104 | 102 | 102 | 89 | / | / | / | / | /
CCc1nnc(N/N=C/c2cc(Br)c(O)cc2O)n1N | 101 | 110 | 108 | 104 | 95 | / | / | / | / | /
CCOC(=O)CN1C(=O)CSc2ccc(S(=O)(=O)N3CCCC3)cc21 | 107 | 98 | 106 | 105 | 106 | / | / | / | / | /
O=c1cc(-c2ccccc2)cc(-c2ccccc2)n1O | 89 | 97 | 69 | 99 | 194* | 137 | 189* | 70 | 125 | 63 | Yeast autofluor=1.2
Cc1cc(/C=C(\C#N)C(=O)N2CCOCC2)c(C)n1C1CCCC1 | 113 | 101 | 105 | 104 | 112 | / | / | / | / | /
O=C(CSc1ccccc1Cl)N1CCOCC1 | 106 | 99 | 106 | 104 | 86 | / | / | / | / | /
CCOC(=O)N/N=C/c1cc(C)n(-c2cccc3ccccc23)c1C | 99 | 144 | 102 | 103 | 103 | / | / | / | / | /
COc1ccc(C2OC34CCCCC3C(C#N)(C#N)C2(C#N)C(=N)O4)cc1 (stereo unspecified) | 32 | 139 | 80 | 63 | 93 | 94 | 96 | 100 | 106 | 96
ClC(Cl)(c1nnnn1-c1ccccc1)c1nnnn1-c1ccccc1 | 64 | 83 | 86 | 93 | 232* | 265* | 148 | 92 | 132 | 96 | Yeast autofluor=1.6
Cc1cc(C)n(-c2ccc(NC(=O)C3CCCCN3C(=O)c3cc(C)oc3C)cc2)n1 (stereo unspecified) | 102 | 100 | 97 | 98 | 90 | / | / | / | / | /
COc1cc(CNC(=O)CCCCCCC(C)C)ccc1O | 123 | 154 | 109 | 87 | 158* | 160* | 211* | 110 | 188* | 107 | Yeast autofluor=-0.2
Cc1cc(Nc2cc(Nc3ccccc3)nc(NCc3ccccc3)n2)n[nH]1 | / | / | / | / | / | / | / | / | / | / | TORC1 bypass=3
Cc1cccc(N2CCN(C(=O)c3c(-c4ccccc4Cl)noc3C)CC2)c1C | 103 | 110 | 89 | 106 | 110 | / | / | / | / | /
COc1cc(NC(=O)c2ccccc2[N+](=O)[O-])ccc1NC(=O)c1cc2ccccc2o1 | 106 | 118 | 107 | 106 | 108 | / | / | / | / | / | Yeast autofluor=0.1
COc1ccc(C(=O)/C=C2/C(=O)Nc3ccccc32)c(OC)c1 | 88 | 87 | 80 | 94 | 137 | / | / | / | / | / | Yeast autofluor=0.1
O=C(CN(CC1CCCO1)C(=O)CNS(=O)(=O)c1ccc(Cl)cc1)NC1CCCC1 (stereo unspecified) | 102 | 96 | 97 | 97 | 97 | / | / | / | / | /
COc1ccccc1CN1CCNC(=O)C1CC(=O)NC1CCCCCC1 (stereo unspecified) | 96 | 101 | 109 | 97 | 85 | / | / | / | / | /
C=CCOc1ccc(C(=O)/C=C2/C(=O)Nc3ccccc32)cc1 | 105 | 106 | 97 | 105 | 105 | / | / | / | / | / | Yeast autofluor=-0.2
COc1cccc(N=CC2=C(O)CCCC2=O)c1 | 99 | 102 | 92 | 93 | 106 | / | / | / | / | /
C[C@]12C=C[C@H](O)CC1=CCC1C2CC[C@@]2(C)C1CCC21OCCO1 (stereo partly specified) | 110 | 103 | 84 | 71 | 197* | 107 | 102 | 95 | 94 | 90
O=C(Nc1ccc(N2CCOCC2)cc1)C1CCN(S(=O)(=O)c2ccc3c(c2)OCCO3)CC1 | 124 | 340*[may fluoresce green] | 231*[may fluoresce green] | 123 | 254*[may fluoresce green] | 107 | 103 | 102 | 98 | 101 | Yeast autofluor=0.1
CC(C)c1cc(-c2cc(C(=O)Nc3ccccc3)on2)nc(NCC2CC2)n1 | 91 | 107 | 80 | 92 | 104 | 99 | 106 | 100 | 93 | 99
C#CCOCCOCCOCCNc1nc(N2CCN(C(=O)CCCCCCCCCCNC(=O)[C@H](CCCCN)n3cc(C[C@@H](C)CC)nn3)CC2)nc(N2CCN(C(=O)CCCCCCCCCCNC(=O)[C@@H]([C@H](C)O)n3cc(C)nn3)CC2)n1 | 98 | 101 | 94 | 74 | 149 | / | / | / | / | /
O=C1c2ccccc2C(=O)C2OC12 (stereo unspecified) | 98 | 132 | 88 | 79 | 163* | / | / | / | / | / | Yeast autofluor=2.1
